{"source": "PubChem BioAssay (NCATS)", "note": "Values joined by “and” are separate entries in the source; they are usually repeats but may differ in a detail not shown here. Identical values can stand only once. Records with an inconclusive call do not appear. Entries that show only a call come without a potency. More than one record can exist for a structure, and the calls need not agree. Active and inactive are the calls of the source. The call rests on the fitted dose curve; in most records, active means well fitted curve in the direction sought with a large enough effect; inconclusive means small, poorly fitted or top-dose-only effect, or another doubt; inactive means no such curve, though single readings can be large; an effect the other way counts as inactive or inconclusive.", "data": [{"molecular_target": "Tyrosine-protein kinase Yes (Homo sapiens) (UniProt P07947)", "sequence (P07947 whole entry, looked up)": "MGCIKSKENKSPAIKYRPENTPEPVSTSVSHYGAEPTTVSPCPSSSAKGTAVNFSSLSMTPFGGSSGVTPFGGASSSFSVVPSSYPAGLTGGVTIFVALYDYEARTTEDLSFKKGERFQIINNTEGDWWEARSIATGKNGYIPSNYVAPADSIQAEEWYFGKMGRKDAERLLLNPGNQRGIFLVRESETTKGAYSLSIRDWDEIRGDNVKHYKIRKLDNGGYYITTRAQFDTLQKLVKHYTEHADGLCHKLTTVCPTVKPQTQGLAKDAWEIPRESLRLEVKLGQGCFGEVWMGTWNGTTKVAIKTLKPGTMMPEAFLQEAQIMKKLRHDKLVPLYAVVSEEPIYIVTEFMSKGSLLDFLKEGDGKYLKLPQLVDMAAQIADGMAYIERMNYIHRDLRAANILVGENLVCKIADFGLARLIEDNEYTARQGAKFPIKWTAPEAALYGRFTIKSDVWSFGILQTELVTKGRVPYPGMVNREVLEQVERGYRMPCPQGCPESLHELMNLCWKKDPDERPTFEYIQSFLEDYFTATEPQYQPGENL", "assay": "qHTS for small molecule inhibitors of Yes1 kinase: Primary Screen (AID 686947); further: nearly all actives have a fitted effect of over 60% in size; further: potency means the concentration at half of the fitted maximal effect", "conditions": "Yes1 kinase biochemical qHTS inhibition; series mostly up to 76.9 µM", "in_short": "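ADP-Glo luminescence reports ADP formed by 4 nM Yes1 phosphorylating poly(E4Y) (0.3 mg/mL) with 0.1 mM ATP for 60 min at room temperature, following 20 min compound preincubation; normalised between DMSO wells with and without enzyme.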", "values": [{"smiles": "CC(Oc1cc(-n2cnc3ccc(OC4CCN(C)CC4)cc32)sc1C(N)=O)c1ccccc1Cl", "note": "(stereo not given)", "Potency": "5.82 µM (active)"}, {"smiles": "Fc1ccc(-c2ncn(C3CCNCC3)c2-c2ccnc(Oc3ccccc3)n2)cc1", "Potency": "11.6 µM (active)"}, {"smiles": "Oc1[nH]c2ccccc2c1C=Nc1ccc(-n2cncn2)cc1", "Potency": "9.23 µM (active)"}, {"smiles": "COc1cccc(-n2ncc3c(NN=Cc4ccc(F)cc4)ncnc32)c1", "Potency": "0.582 µM (active)"}, {"smiles": "COc1cc(C)c(N(C)C(=O)CN(C)C)cc1Nc1nc(Nc2cccc(F)c2C(N)=O)c2cc[nH]c2n1", "Potency": "inactive"}, {"smiles": "Fc1ccc(-c2ncn(C3CCNCC3)c2-c2ccnc(Oc3ccc(Oc4ccccc4)cc3)n2)cc1", "Potency": "inactive"}, {"smiles": "O=C(OC1CNC(C#Cc2cc3ncnc(Nc4ccc(OCc5cccc(F)c5)c(Cl)c4)c3s2)C1)N1CCOCC1", "note": "(stereo not given)", "Potency": "6.54 µM (active)"}, {"smiles": "c1ccc(Cc2nc3ccc(Nc4ncnc5ccccc45)cc3[nH]2)cc1", "Potency": "1.16 µM (active)"}, {"smiles": "Cc1ccc(C(=O)NC2CCCCC2)cc1-c1ccc(C(=O)NCC2CC2)cc1", "Potency": "inactive"}, {"smiles": "NC(=O)Cc1ccccc1Oc1nccc(-c2c(-c3ccc(F)cc3)ncn2C2CCNCC2)n1", "Potency": "36.8 µM (active)"}, {"smiles": "CS(=O)(=O)CCNCc1ccc(-c2ccc3ncnc(Nc4ccc(OCc5ccccc5)cc4)c3c2)o1", "Potency": "0.463 µM (active)"}, {"smiles": "CS(=O)(=O)CCNCc1cc(-c2cc3c(Nc4ccc(OCc5cccc(F)c5)c(Cl)c4)ncnc3s2)cs1", "Potency": "46.3 µM (active)"}, {"smiles": "CN1CCN(C(=O)c2ccc(NC(=O)Nc3ccc(N(C)c4ccnc(Nc5ccc(CS(C)(=O)=O)cc5)n4)cc3)cc2)CC1", "Potency": "14.6 µM (active)"}, {"smiles": "COC(=O)Nc1nc2ccc(Oc3ccc(NC(=O)Nc4cccc(C(=O)O)c4)cc3)cc2[nH]1", "Potency": "inactive"}, {"smiles": "CN1CCC(n2cnc(-c3ccc(F)cc3)c2-c2ccnc(Nc3ccccc3)n2)CC1", "Potency": "1.16 µM (active)"}, {"smiles": "COC(=O)Nc1nc2ccc(Oc3ccc(NC(=O)Nc4cccc(Br)c4)cc3)cc2[nH]1", "Potency": "inactive"}, {"smiles": "CCS(=O)(=O)c1ccc(OC)c(Nc2ncc(-c3cccc(C(C)=O)c3)o2)c1", "Potency": "0.292 µM (active)"}, {"smiles": "O=C(Nc1n[nH]c2nc(-c3ccco3)ccc12)C1CC1", "Potency": "2.32 µM (active)"}, {"smiles": "Nc1nc(-c2ccc3c(c2)C(=Cc2cc(Br)c(O)c(Br)c2)C(=O)N3)cs1", "Potency": "1.46 µM (active)"}, {"smiles": "Cc1ccc2c(-c3ccnc(Nc4ccc5c(c4)OCCO5)n3)c(-c3ccc(C(F)(F)F)cc3)nn2n1", "Potency": "0.823 µM (active)"}, {"smiles": "CCN1CCC(CC(=O)Nc2n[nH]c3nc(-c4cccs4)c(Br)cc23)CC1", "Potency": "26 µM (active)"}, {"smiles": "Nc1nccc(-c2c(-c3ccc(F)cc3)ncn2C2CCC(O)CC2)n1", "note": "(stereo not given)", "Potency": "0.733 µM (active)"}, {"smiles": "FC(F)(F)c1ccc(-c2nn3ncccc3c2-c2ccnc(Nc3ccc4c(c3)OCCO4)n2)cc1", "Potency": "2.6 µM (active)"}, {"smiles": "NCc1ccc(-c2nc(-c3ccc(Cl)c(O)c3)c(-c3ccncc3)[nH]2)cc1", "Potency": "0.328 µM (active)"}, {"smiles": "CCCN(CCS(C)(=O)=O)Cc1ccc(-c2ccc3ncnc(Nc4ccc(OCc5cccc(F)c5)c(Cl)c4)c3c2)o1", "Potency": "6.54 µM (active)"}, {"smiles": "COc1cc(Nc2ncc(-c3ccccc3)o2)cc(OC)c1", "Potency": "1.46 µM (active)"}, {"smiles": "O=S1CCN(Cc2ccc(-c3ccc4ncnc(Nc5ccc(OCc6ccccc6)c(Cl)c5)c4c3)o2)CC1", "Potency": "0.368 µM (active)"}, {"smiles": "CC1(C)CC(n2cnc(-c3ccc(F)cc3)c2-c2ccnc(N)n2)CC(C)(C)N1", "Potency": "5.19 µM (active)"}, {"smiles": "COc1ccc2cc(-c3c(-c4ccncc4)nc(-c4ccc(S(C)=O)cc4C)n3C)ccc2c1", "note": "(stereo not given)", "Potency": "1.64 µM (active)"}, {"smiles": "CCn1c(-c2nonc2N)nc2c(C#CCN)ncc(OCCCN)c21", "Potency": "inactive"}, {"smiles": "COc1c(C(N)=O)cc(-c2ccc(Cl)cc2)cc1-c1ccc(S(N)(=O)=O)cc1", "Potency": "10.4 µM (active)"}, {"smiles": "O=C1NC(=O)C(c2ccc(Cl)cc2)=C1Nc1ccc(Cl)c(C(=O)O)c1", "Potency": "inactive"}, {"smiles": "Nc1ncnc2occ(-c3ccc(NC(=O)Nc4cc(C(F)(F)F)ccc4F)cc3)c12", "Potency": "2.07 µM (active) and inactive"}, {"smiles": "COC(=O)Nc1nc2ccc(Sc3ccc(NC(=O)Nc4cc(C(F)(F)F)ccc4F)cc3)cc2[nH]1", "Potency": "inactive"}, {"smiles": "Cc1cc(O)cc(C)c1C=Cc1cncc(C(N)=O)c1", "Potency": "0.463 µM (active)"}, {"smiles": "Nc1nc(-c2ccc(F)cc2)c(-c2ccc3ncccc3n2)s1", "Potency": "0.463 µM (active)"}, {"smiles": "COc1cc2ncn(-c3cc(OC(C)c4ccccc4Cl)c(C(N)=O)s3)c2cc1OC", "note": "(stereo not given)", "Potency": "2.92 µM (active) and 733 nM (active)"}, {"smiles": "CN1CCN(CCCNc2nc3ccc(Oc4ccc(NC(=O)Nc5cc(C(F)(F)F)ccc5F)cc4)cc3[nH]2)CC1", "Potency": "inactive"}, {"smiles": "NS(=O)(=O)c1cccc(-c2cc3ccncc3cc2OCc2ccccc2)c1", "Potency": "inactive"}, {"smiles": "NS(=O)(=O)c1ccc(-c2ccc3c(NC(=O)C4CC4)n[nH]c3c2)cc1", "Potency": "1.84 µM (active)"}]}, {"test_system": "not listed separately", "assay": "qHTS for small molecule inhibitors of Yes1 kinase: Counter Assay (AID 686950);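 further: no kinase present so only ADP-Glo detection of a fixed ADP amount is tested; luminescence from ADP-Glo reporting ADP in a fixed ATP and ADP mixture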", "conditions": "series mostly up to 76.9 µM", "in_short": "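Measuring interference with ADP-Glo, the assay ran 60 min at room temperature on an ATP/ADP mix lacking enzyme. Values were normalized to ATP-plus-ADP (maximum) and ATP-only (minimum) DMSO controls.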", "values": [{"smiles": "CC(Oc1cc(-n2cnc3ccc(OC4CCN(C)CC4)cc32)sc1C(N)=O)c1ccccc1Cl", "note": "(stereo not given)", "outcome": "inactive"}, {"smiles": "Fc1ccc(-c2ncn(C3CCNCC3)c2-c2ccnc(Oc3ccccc3)n2)cc1", "outcome": "inactive"}, {"smiles": "Oc1[nH]c2ccccc2c1C=Nc1ccc(-n2cncn2)cc1", "outcome": "inactive"}, {"smiles": "COc1cccc(-n2ncc3c(NN=Cc4ccc(F)cc4)ncnc32)c1", "outcome": "inactive"}, {"smiles": "COc1cc(C)c(N(C)C(=O)CN(C)C)cc1Nc1nc(Nc2cccc(F)c2C(N)=O)c2cc[nH]c2n1", "outcome": "inactive"}, {"smiles": "Fc1ccc(-c2ncn(C3CCNCC3)c2-c2ccnc(Oc3ccc(Oc4ccccc4)cc3)n2)cc1", "outcome": "inactive"}, {"smiles": "O=C(OC1CNC(C#Cc2cc3ncnc(Nc4ccc(OCc5cccc(F)c5)c(Cl)c4)c3s2)C1)N1CCOCC1", "note": "(stereo not given)", "outcome": "inactive"}, {"smiles": "c1ccc(Cc2nc3ccc(Nc4ncnc5ccccc45)cc3[nH]2)cc1", "outcome": "inactive"}, {"smiles": "Cc1ccc(C(=O)NC2CCCCC2)cc1-c1ccc(C(=O)NCC2CC2)cc1", "outcome": "inactive"}, {"smiles": "NC(=O)Cc1ccccc1Oc1nccc(-c2c(-c3ccc(F)cc3)ncn2C2CCNCC2)n1", "outcome": "inactive"}, {"smiles": "CS(=O)(=O)CCNCc1ccc(-c2ccc3ncnc(Nc4ccc(OCc5ccccc5)cc4)c3c2)o1", "outcome": "inactive"}, {"smiles": "CS(=O)(=O)CCNCc1cc(-c2cc3c(Nc4ccc(OCc5cccc(F)c5)c(Cl)c4)ncnc3s2)cs1", "outcome": "inactive"}, {"smiles": "CN1CCN(C(=O)c2ccc(NC(=O)Nc3ccc(N(C)c4ccnc(Nc5ccc(CS(C)(=O)=O)cc5)n4)cc3)cc2)CC1", "outcome": "inactive"}, {"smiles": "COC(=O)Nc1nc2ccc(Oc3ccc(NC(=O)Nc4cccc(C(=O)O)c4)cc3)cc2[nH]1", "outcome": "inactive"}, {"smiles": "CN1CCC(n2cnc(-c3ccc(F)cc3)c2-c2ccnc(Nc3ccccc3)n2)CC1", "outcome": "inactive"}, {"smiles": "COC(=O)Nc1nc2ccc(Oc3ccc(NC(=O)Nc4cccc(Br)c4)cc3)cc2[nH]1", "outcome": "inactive"}, {"smiles": "CCS(=O)(=O)c1ccc(OC)c(Nc2ncc(-c3cccc(C(C)=O)c3)o2)c1", "outcome": "inactive"}, {"smiles": "O=C(Nc1n[nH]c2nc(-c3ccco3)ccc12)C1CC1", "outcome": "inactive"}, {"smiles": "Nc1nc(-c2ccc3c(c2)C(=Cc2cc(Br)c(O)c(Br)c2)C(=O)N3)cs1", "outcome": "inactive"}, {"smiles": "Cc1ccc2c(-c3ccnc(Nc4ccc5c(c4)OCCO5)n3)c(-c3ccc(C(F)(F)F)cc3)nn2n1", "outcome": "inactive"}, {"smiles": "CCN1CCC(CC(=O)Nc2n[nH]c3nc(-c4cccs4)c(Br)cc23)CC1", "outcome": "inactive"}, {"smiles": "Nc1nccc(-c2c(-c3ccc(F)cc3)ncn2C2CCC(O)CC2)n1", "note": "(stereo not given)", "outcome": "inactive"}, {"smiles": "FC(F)(F)c1ccc(-c2nn3ncccc3c2-c2ccnc(Nc3ccc4c(c3)OCCO4)n2)cc1", "outcome": "inactive"}, {"smiles": "NCc1ccc(-c2nc(-c3ccc(Cl)c(O)c3)c(-c3ccncc3)[nH]2)cc1", "outcome": "inactive"}, {"smiles": "CCCN(CCS(C)(=O)=O)Cc1ccc(-c2ccc3ncnc(Nc4ccc(OCc5cccc(F)c5)c(Cl)c4)c3c2)o1", "outcome": "inactive"}, {"smiles": "COc1cc(Nc2ncc(-c3ccccc3)o2)cc(OC)c1", "outcome": "inactive"}, {"smiles": "O=S1CCN(Cc2ccc(-c3ccc4ncnc(Nc5ccc(OCc6ccccc6)c(Cl)c5)c4c3)o2)CC1", "outcome": "inactive"}, {"smiles": "CC1(C)CC(n2cnc(-c3ccc(F)cc3)c2-c2ccnc(N)n2)CC(C)(C)N1", "outcome": "inactive"}, {"smiles": "COc1ccc2cc(-c3c(-c4ccncc4)nc(-c4ccc(S(C)=O)cc4C)n3C)ccc2c1", "note": "(stereo not given)", "outcome": "inactive"}, {"smiles": "CCn1c(-c2nonc2N)nc2c(C#CCN)ncc(OCCCN)c21", "outcome": "inactive"}, {"smiles": "COc1c(C(N)=O)cc(-c2ccc(Cl)cc2)cc1-c1ccc(S(N)(=O)=O)cc1", "outcome": "inactive"}, {"smiles": "O=C1NC(=O)C(c2ccc(Cl)cc2)=C1Nc1ccc(Cl)c(C(=O)O)c1", "outcome": "inactive"}, {"smiles": "Nc1ncnc2occ(-c3ccc(NC(=O)Nc4cc(C(F)(F)F)ccc4F)cc3)c12", "outcome": "inactive"}, {"smiles": "COC(=O)Nc1nc2ccc(Sc3ccc(NC(=O)Nc4cc(C(F)(F)F)ccc4F)cc3)cc2[nH]1", "outcome": "inactive"}, {"smiles": "Cc1cc(O)cc(C)c1C=Cc1cncc(C(N)=O)c1", "outcome": "inactive"}, {"smiles": "Nc1nc(-c2ccc(F)cc2)c(-c2ccc3ncccc3n2)s1", "outcome": "inactive"}, {"smiles": "COc1cc2ncn(-c3cc(OC(C)c4ccccc4Cl)c(C(N)=O)s3)c2cc1OC", "note": "(stereo not given)", "outcome": "inactive"}, {"smiles": "CN1CCN(CCCNc2nc3ccc(Oc4ccc(NC(=O)Nc5cc(C(F)(F)F)ccc5F)cc4)cc3[nH]2)CC1", "outcome": "inactive"}, {"smiles": "NS(=O)(=O)c1cccc(-c2cc3ccncc3cc2OCc2ccccc2)c1", "outcome": "inactive"}, {"smiles": "NS(=O)(=O)c1ccc(-c2ccc3c(NC(=O)C4CC4)n[nH]c3c2)cc1", "outcome": "inactive"}]}]}
